Data reported in PubChem BioAssay (Tox21).
Values without a mark were called inactive. A call without a number means that no potency is given here. Calls of active or inactive are those of the source. Unless noted, calls follow the shape of the dose curve; as a rule, active = well fitted curve in the direction sought with a large enough effect in the repeat runs; inconclusive = weak or mixed curves; inactive = no such curve, though single readings can be large; an effect the other way counts as inactive or inconclusive.

Experiments:
[1] = qHTS assay to identify small molecule antagonists of the glucocorticoid receptor (GR) signaling pathway - cell viability counter screen (AID 720693); also: nearly all actives have a fitted effect of over 55% in size
[2] = qHTS assay for identifying genotoxic compounds that show differential cytotoxicity against isogenic chicken DT40 cell lines with known DNA damage response pathways - wild type cell line (AID 743012); also: nearly all actives have a fitted effect of over 60% in size; also: potency is read from the fitted curve at half-maximal effect
Summary of the method: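 Luminescent ATP viability signal (CellTiter-Glo, 30 min RT) recorded after wild type DT40 cells were incubated with compounds for 40 h at 37 C/5% CO2.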

[3] = qHTS assay for identifying genotoxic compounds that show differential cytotoxicity against isogenic chicken DT40 cell lines with known DNA damage response pathways - Rev3 mutant cell line (AID 743014); also: nearly all actives have a fitted effect of over 55% in size; also: potency is read from the fitted curve at half-maximal effect
[4] = qHTS assay to identify small molecule antagonists of the androgen receptor (AR) signaling pathway - cell viability counter screen (AID 743033; also: nearly all actives have a fitted effect of over 45% in size)
[5] = qHTS assay to identify small molecule antagonists of the androgen receptor (AR) signaling pathway using the MDA cell line - cell viability counter screen (AID 743041; also: nearly all actives have a fitted effect of over 45% in size)
Summary of the method: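 Cytotoxicity counter screen: MDA-kb2 AR-luc cells, compound + R1881, 16 h, 37C, 0% CO2; CellTiter-Fluor added at 15.5 h, fluorescence read after 30 min.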

[6] = qHTS assay to identify small molecule antagonists of the thyroid receptor (TR) signaling pathway (AID 743065); also: nearly all actives have a fitted effect of over 55% in size; also: potency is read from the fitted curve at half-maximal effect
Summary of the method: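 GH3.TRE-Luc rat pituitary cells (two TREs driving luciferase) were dosed with compound, then stimulated with 1 nM T3 (final) for 23.5 h at 37 C. ONE-Glo luminescence was the read-out, with CellTiter-Fluor fluorescence as the cytotoxicity counter-screen.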

[7] = tested on: thyroid hormone receptor (rat, GH3 cells); experiment: qHTS assay to identify small molecule agonists of the thyroid receptor (TR) signaling pathway (AID 743066; calls by dose curve)
[8] = molecular target: Estrogen receptor (Homo sapiens) (UniProt P03372); experiment: qHTS assay to identify small molecule antagonists of the estrogen receptor alpha (ER-alpha) signaling pathway (AID 743069; active = well fitted curve in the direction sought with a large enough effect in the signal ratio in the repeat runs, not every such curve was filed as active; inconclusive = weak or mixed curves, or effect the other way; inactive = no such curve, though single readings can be large or run the other way; the % refers to the signal ratio; also: potency is read from the fitted curve at half-maximal effect)
Summary of the method: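 Beta-lactamase FRET fluorescence is read after 2 hr at room temperature with LiveBLAzer B/G substrate. Before that, ER-alpha-bla HEK293 cells sit 4 hr after plating, then receive compound plus 17beta-estradiol and incubate 18 hr at 37C.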

[9] = qHTS assay to identify small molecule antagonists of the estrogen receptor alpha (ER-alpha) signaling pathway - cell viability counter screen (AID 743074; calls by dose curve;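 also: HEK293 cells carrying ER-alpha-UAS-bla reporter stimulated with 17beta-estradiol; nearly all actives have a fitted effect of over 45% in size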)
[10] = molecular target: Estrogen receptor (Homo sapiens) (UniProt P03372); experiment: qHTS assay to identify small molecule agonists of the estrogen receptor alpha (ER-alpha) signaling pathway (AID 743075; calls by dose curve;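 also: HEK293 GripTite cells with ER-alpha and UAS-driven beta-lactamase reporter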)
[11] = molecular target: Estrogen receptor (Homo sapiens) (UniProt P03372); experiment: qHTS assay to identify small molecule agonists of the estrogen receptor alpha (ER-alpha) signaling pathway using the BG1 cell line (AID 743079); also: nearly all actives have a fitted effect of over 20% in size; also: potency is read from the fitted curve at half-maximal effect
[12] = qHTS assay to identify small molecule antagonists of the estrogen receptor alpha (ER-alpha) signaling pathway using the BG1 cell line (AID 743080; calls by dose curve;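 also: BG1 cells stimulated with 17beta-estradiol alongside compound; series mostly up to about 70 µM; nearly all actives have a fitted effect of over 25% in size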)
Summary of the method: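 Endogenous full-length ER-alpha in BG1-Luc-4E2 cells drives a stably integrated 4×ERE luciferase gene; compounds were tested against 17beta-estradiol over 21.5 h, with luminescence and multiplexed viability fluorescence recorded.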

[13] = qHTS assay to identify small molecule antagonists of the estrogen receptor alpha (ER-alpha) signaling pathway using the BG1 cell line - cell viability counter screen (AID 743081);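 also: compound given together with 17beta-estradiol as the ER stimulus; series mostly up to about 70 µM; nearly all actives have a fitted effect of over 45% in size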
Aromatase (Homo sapiens) = Aromatase (Homo sapiens) (UniProt P11511); experiment: qHTS assay to identify aromatase inhibitors (AID 743083); also: series mostly up to about 70 µM; nearly all actives have a fitted effect of over 55% in size
[14] = qHTS assay for identifying genotoxic compounds that show differential cytotoxicity against isogenic chicken DT40 cell lines with known DNA damage response pathways - Rad54/Ku70 mutant cell line (AID 743015); also: nearly all actives have a fitted effect of over 60% in size; also: potency is read from the fitted curve at half-maximal effect
[15] = molecular target: Androgen receptor (Homo sapiens) (UniProt P10275); experiment: qHTS assay to identify small molecule antagonists of the androgen receptor (AR) signaling pathway (AID 743035; active = well fitted inhibition curve with a large enough effect in the signal ratio in the repeat runs, not every such curve was filed as active; inconclusive = weak or mixed curves, or effect the other way; inactive = no such curve, though single readings can be large or run the other way; the % refers to the signal ratio)
Summary of the method: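 Quantitative HTS of the Tox21 10K library used HEK293 AR-UAS-bla cells stimulated with R1881 alongside compound for 16 h at 37C, followed by beta-lactamase FRET detection (LiveBLAzer B/G, 2 h, RT).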

[16] = molecular target: Androgen receptor (Homo sapiens) (UniProt P10275); experiment: qHTS assay to identify small molecule agonists of the androgen receptor (AR) signaling pathway using the MDA cell line (AID 743040; also: nearly all actives have a fitted effect of over 20% in size)
Summary of the method: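 Luciferase read-out, ONE-Glo, 30 min RT. Cells: MDA-kb2 AR-luc, MMTV promoter with AR and GR response elements. Compound exposure 16 h, 37C, 0% CO2, after 5 h pre-incubation. qHTS agonist mode.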

[17] = molecular target: Androgen receptor (Homo sapiens) (UniProt P10275); experiment: qHTS assay to identify small molecule antagonists of the androgen receptor (AR) signaling pathway using the MDA cell line (AID 743042; also: nearly all actives have a fitted effect of over 55% in size)
Summary of the method: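 MDA-kb2 breast carcinoma cells carrying MMTV-luciferase (AR/GR responsive) were co-treated with compounds and the agonist R1881 for 16 h at 37C. Inhibition read as ONE-Glo luminescence; CellTiter-Fluor fluorescence measured in parallel for cytotoxicity.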

[18] = qHTS assay to identify small molecule antagonists of the thyroid receptor (TR) signaling pathway - cell viability counter screen (AID 743064); also: nearly all actives have a fitted effect of over 50% in size; also: potency is read from the fitted curve at half-maximal effect
Summary of the method: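 CellTiter-Fluor readout, 30 min at 37 °C/5% CO2, following 23.5 h incubation of GH3.TRE-Luc cells with test compound and 1 nM T3 (final).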

[19] = molecular target: Androgen receptor (Homo sapiens) (UniProt P10275); experiment: qHTS assay to identify small molecule agonists of the androgen receptor (AR) signaling pathway (AID 743036; active = well fitted activation curve with a large enough effect in the signal ratio in the repeat runs, with a control signal flat, not every such curve was filed as active; inconclusive = weak or mixed curves, or effect the other way; inactive = no such curve, though single readings can be large or run the other way; the % refers to the signal ratio)
Summary of the method: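 Following a 4 h settling period, AR-UAS-bla HEK293 cells were dosed with compounds for 16 h at 37C. A 2 h room-temperature incubation with LiveBLAzer B/G FRET substrate preceded the fluorescence measurement.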

Androgen receptor (Homo sapiens), sequence (P10275 whole entry, looked up): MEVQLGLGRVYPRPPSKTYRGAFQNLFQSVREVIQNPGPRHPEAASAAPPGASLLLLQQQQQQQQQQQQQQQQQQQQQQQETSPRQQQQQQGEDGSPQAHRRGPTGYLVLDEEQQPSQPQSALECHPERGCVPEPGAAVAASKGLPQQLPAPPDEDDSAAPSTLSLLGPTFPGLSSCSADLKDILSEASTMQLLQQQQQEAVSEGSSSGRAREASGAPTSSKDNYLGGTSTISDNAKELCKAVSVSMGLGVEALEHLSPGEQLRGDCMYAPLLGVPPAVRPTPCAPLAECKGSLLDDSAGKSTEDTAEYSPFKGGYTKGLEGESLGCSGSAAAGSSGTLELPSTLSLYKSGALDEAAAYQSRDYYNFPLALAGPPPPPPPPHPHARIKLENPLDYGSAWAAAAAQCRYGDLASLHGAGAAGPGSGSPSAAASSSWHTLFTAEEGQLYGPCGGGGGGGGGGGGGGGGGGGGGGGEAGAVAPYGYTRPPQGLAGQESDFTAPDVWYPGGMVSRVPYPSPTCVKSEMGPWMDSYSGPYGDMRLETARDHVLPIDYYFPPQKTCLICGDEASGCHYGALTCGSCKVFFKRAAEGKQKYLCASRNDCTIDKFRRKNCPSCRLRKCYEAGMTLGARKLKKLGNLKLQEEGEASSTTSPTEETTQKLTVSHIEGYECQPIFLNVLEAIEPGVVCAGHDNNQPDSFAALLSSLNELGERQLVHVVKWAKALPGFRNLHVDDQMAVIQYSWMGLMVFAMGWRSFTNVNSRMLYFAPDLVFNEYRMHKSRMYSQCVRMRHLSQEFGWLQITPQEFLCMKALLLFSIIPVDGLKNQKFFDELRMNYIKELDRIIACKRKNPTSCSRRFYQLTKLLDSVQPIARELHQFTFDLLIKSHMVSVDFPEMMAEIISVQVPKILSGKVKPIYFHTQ
Aromatase (Homo sapiens), sequence (P11511 whole entry, looked up): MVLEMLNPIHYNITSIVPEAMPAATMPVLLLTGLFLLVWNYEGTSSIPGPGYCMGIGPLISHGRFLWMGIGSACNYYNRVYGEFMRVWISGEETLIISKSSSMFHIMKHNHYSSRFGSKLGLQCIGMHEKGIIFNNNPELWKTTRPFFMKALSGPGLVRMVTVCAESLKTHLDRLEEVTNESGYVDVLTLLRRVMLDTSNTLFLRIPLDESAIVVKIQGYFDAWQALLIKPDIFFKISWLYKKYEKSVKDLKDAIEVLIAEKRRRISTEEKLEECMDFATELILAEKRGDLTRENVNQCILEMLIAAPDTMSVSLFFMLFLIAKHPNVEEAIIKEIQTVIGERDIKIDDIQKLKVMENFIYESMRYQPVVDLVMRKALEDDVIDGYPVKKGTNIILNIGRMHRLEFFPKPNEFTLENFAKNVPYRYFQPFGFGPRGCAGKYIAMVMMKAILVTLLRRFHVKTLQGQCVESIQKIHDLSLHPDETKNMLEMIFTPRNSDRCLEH
Estrogen receptor (Homo sapiens), sequence (P03372 whole entry, looked up): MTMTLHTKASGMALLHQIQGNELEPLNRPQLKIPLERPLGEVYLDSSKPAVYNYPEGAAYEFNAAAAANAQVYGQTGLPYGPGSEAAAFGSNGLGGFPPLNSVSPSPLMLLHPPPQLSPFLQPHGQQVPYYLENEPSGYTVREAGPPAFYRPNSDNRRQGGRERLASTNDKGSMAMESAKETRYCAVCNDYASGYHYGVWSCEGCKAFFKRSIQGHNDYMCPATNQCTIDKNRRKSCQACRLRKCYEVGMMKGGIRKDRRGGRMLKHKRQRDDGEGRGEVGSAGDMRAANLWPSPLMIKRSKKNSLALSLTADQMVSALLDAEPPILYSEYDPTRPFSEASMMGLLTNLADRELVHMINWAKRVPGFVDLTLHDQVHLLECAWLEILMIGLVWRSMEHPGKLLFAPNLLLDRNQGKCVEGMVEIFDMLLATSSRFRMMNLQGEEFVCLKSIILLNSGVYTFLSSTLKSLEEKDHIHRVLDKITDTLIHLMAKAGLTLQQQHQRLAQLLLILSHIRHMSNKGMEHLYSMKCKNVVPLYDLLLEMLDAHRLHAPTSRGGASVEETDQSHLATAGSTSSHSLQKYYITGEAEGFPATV

Structure (SMILES) | outcome [1] | Potency [2] | Potency [3] | outcome [4] | Potency [5] | Potency [6] | outcome [7] | Potency [8] | Potency [9] | outcome [10] | Potency [11] | outcome [12] | Potency [13] | Potency (Aromatase (Homo sapiens)) | Potency [14] | Potency [15] | Potency [16] | outcome [17] | Potency [18] | outcome [19]
CC(=O)OC1C2(C)CCC(C2)C1(C)C (stereo unspecified) | inactive | inactive | inactive | inactive | inactive | inactive | inactive | inactive | inactive | inactive | inactive | inactive | inactive | inactive |  |  |  |  |  | 
OCCN(CCO)CCN(CCO)CCO | inactive | inactive |  |  | inactive | inactive | inactive | inactive | inactive | inactive |  | inactive | inactive | inactive | inactive | inactive | inactive | inactive | inactive | 
CCCNC(C)C(=O)Nc1c(C)csc1C(=O)OC (stereo unspecified) | inactive | inactive |  | inactive | inactive | inactive | inactive | inactive | inactive | inactive | inactive | inactive | inactive | inactive | inactive |  |  |  | inactive | 
CCCNC(C)(C)COC(=O)c1ccccc1 | inactive | inactive |  | inactive | inactive | inactive | inactive | inactive | inactive | inactive | inactive | inactive | inactive | inactive | inactive |  |  |  |  | 
CC(C)NC[C@@H](O)COc1cccc2ccccc12 | inactive | 26.6 µM (active) |  |  | inactive |  | inactive |  | inactive |  |  |  | inactive | inactive |  |  |  |  |  | 
Cc1c(C(=O)NCCO)[n+](=O)c2ccccc2n1[O-] | inactive | inactive |  | inactive | inactive | inactive | inactive |  | inactive |  |  |  | inactive | inactive |  | inactive | inactive | inactive | inactive | inactive
CCN1CC(CCN2CCOCC2)C(c2ccccc2)(c2ccccc2)C1=O (stereo unspecified) | inactive | inactive |  |  | inactive |  | inactive |  | inactive |  |  |  | inactive | inactive | inactive |  |  |  | inactive | 
CCCCCCCCCCCCOCCOS(=O)(=O)O | inactive | inactive | inactive | inactive | inactive | 68.6 µM (active) | inactive |  | inactive | inactive |  | inactive | inactive | inactive |  |  |  |  |  | 
CCCCC(=O)O[C@]1(C(=O)CO)[C@H](C)C[C@H]2[C@@H]3CCC4=CC(=O)C=C[C@]4(C)[C@@]3(F)[C@@H](O)C[C@@]21C | inactive | 26.6 µM (active) |  |  | inactive |  | inactive |  | inactive | inactive | inactive |  | inactive | inactive |  |  |  |  |  | 
CC1(O)CSC(C)(O)CS1 (stereo unspecified) | inactive |  | 61.1 µM (active) | inactive | inactive | inactive | inactive | inactive | inactive | inactive | inactive | inactive | inactive | inactive | 61.1 µM (active) | inactive | inactive | inactive | inactive | inactive
O=CCCc1ccccc1 | inactive | inactive |  |  | inactive | inactive | inactive |  |  |  |  |  | inactive | inactive | inactive |  |  |  |  | 
CCCCCCCCCC/C=C/C#N | inactive | inactive |  | inactive | inactive | inactive | inactive | inactive | inactive | inactive | inactive | inactive | inactive | inactive | inactive |  |  |  | inactive | 
CN1CCN(C2=Nc3ccccc3Oc3ccc(Cl)cc32)CC1 | inactive | 12.7 µM (active) |  | inactive | inactive |  | inactive | inactive | inactive | inactive | inactive | inactive | inactive | inactive |  |  |  |  |  | 
CCOc1ccc2nc(N)sc2c1 | inactive | inactive |  | inactive | inactive |  | inactive | inactive | inactive | inactive | 4.29 µM (active) |  | inactive | inactive |  |  |  |  | inactive | 
Cc1cc2nc(N)sc2cc1C | inactive | 61.7 µM (active) | 55 µM (active) |  | inactive | inactive | inactive |  | inactive |  |  |  | inactive | inactive |  |  | inactive | inactive | inactive | 
CN(C)CC[C@@H](c1ccc(Cl)cc1)c1ccccn1 | inactive |  | inactive | inactive | inactive |  | inactive |  |  |  |  |  |  |  | inactive |  |  |  |  | 
O=C(CC(=O)C(F)(F)F)c1ccccc1 | inactive | inactive |  | inactive | inactive |  | inactive | 28 µM [inconclusive] (active) | inactive | inactive | 19.6 µM (active) |  |  | inactive |  |  |  |  |  | 
CC1(C)S[C@@H]2[C@H](NC(=O)C(C(=O)O)c3ccccc3)C(=O)N2[C@H]1C(=O)O (stereo partly specified) | inactive | inactive |  | inactive | inactive |  | inactive |  | inactive |  |  |  | inactive | inactive | inactive |  |  |  | inactive | 
CC(=O)N[C@@H](CC(C)C)C(=O)O | inactive | inactive |  | inactive | inactive | inactive | inactive | inactive | inactive | inactive |  | inactive | inactive | inactive | inactive |  |  |  |  | 
CCCCCOc1ccc(C2SC(=O)NC2=O)cc1OCC (stereo unspecified) | inactive | inactive |  | inactive | inactive |  |  | inactive | inactive | inactive | inactive | inactive | inactive |  | inactive |  | inactive | inactive | inactive | inactive
O=C(O)[C@@H]1CSCN1 | inactive |  | inactive | inactive | inactive | inactive | inactive |  | inactive |  |  |  |  | inactive | inactive |  |  |  | inactive | 
CCN(CC)C(=O)N(CC)CC | inactive | inactive |  | inactive | inactive | inactive | inactive |  | inactive |  |  |  | inactive | inactive | inactive |  |  |  | inactive | 
Cc1cc2c(s1)Nc1ccccc1N=C2N1CCN(C)CC1 | inactive |  |  | inactive | inactive |  | inactive | inactive | inactive | inactive | inactive | inactive | inactive | inactive |  |  |  |  | 13.3 µM (active) | 
CCCCCCCOC(=O)CCC | inactive |  |  | inactive | inactive |  | inactive | inactive | inactive | inactive | inactive | inactive | inactive | inactive | inactive |  |  |  |  | 
CO[Si](C)(C)OC | inactive |  |  | inactive | inactive |  | inactive | inactive | inactive | inactive | inactive | inactive | inactive | inactive |  |  |  |  | inactive | 
Cc1c[nH]c(=S)[nH]c1=O | inactive |  | inactive |  |  | inactive | inactive | inactive | inactive | inactive | inactive | inactive | inactive |  | inactive |  |  |  | inactive | 
